Source: PubChem
Compounds with a hit are over-represented: about 18% of the library has one in this group of screens.
IL-1B inflam inh: inhibitors of inflammasome signaling (IL-1 beta secretion); THP-1 LPS/ATP IL-1B secretion, AlphaLISA, 16 h; hits give low values; activity change, % at 57.5 µM; 360,000 compounds, 4.7% hits; in the data active means activity change below about -50%; inconclusive means mostly about -30% to -49%; further: on the % scale 0 is the no-effect control and ±100 the full control effect
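THP-1 cells pretreated 1 hr with compounds (up to 57.5 uM final), then stimulated with LPS (250 ng/mL final) plus ATP (1.25 mM final); secreted IL-1B measured by AlphaLISA after 16 hr, decreased signal indicating inhibition.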
TDP1 cell noCPT: qHTS for Inhibitors of human tyrosyl-DNA phosphodiesterase 1 (TDP1): qHTS in cells in absence of CPT; DT40 Tdp1-/- hTDP1 cells, no CPT, ATP luminescence, 48 h; Potency, µM (highest dose often 46.2 µM), without a hit: at the highest dose activity change, negative = growth inhibition, actives largely listed as inhibitors; 420,000 compounds, 15% hits; AID 686978, 2013; further: potency means the concentration at half of the fitted maximal effect; on the % scale 0 is the no-effect control and ±100 the full control effect; nearly all actives have a fitted effect of over 55% in size
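A cellular qHTS used chicken DT40 cells lacking endogenous Tdp1 but carrying stably transfected human TDP1. Compounds were applied without camptothecin, and cell growth kinetics were judged by ATP-dependent luminescence after ≥48 hr.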
HepG2 tox: counter-screen for TGF-b inhibitors: cytotoxicity in HepG2 cells; HepG2 CAGA-GFP viability, ATP luminescence, 18 h; AID 588856; Potency, µM (highest dose often 46.1 µM), for inactives: at the highest dose activity change, negative = cytotoxicity, hits mostly cytotoxic; 410,000 compounds, 0.76% hits; further: potency means the concentration at half of the fitted maximal effect
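CellTiter-Glo luminescence gave cytotoxicity after 18 hours at 37 degrees C. The cells were HepG2 CAGA-GFP in 1% FBS DMEM, stimulated with 500 pg/mL TGF-beta after compound addition. %Activity was normalised to no-cell wells (complete cell-killing) and DMSO (no toxicity), and curves were fitted and classified.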
TGFb inhibitor: TGF-b pathway inhibition; HepG2 CAGA-GFP TGF-b/SMAD3 reporter, GFP fluorescence, 18 h; TGF-beta stimulated, 500 pg/mL final; Potency, µM (series often up to 46.1 µM), without a hit: top-dose activity, negative = inhibition, hits mostly inhibitors; 410,000 compounds, 1.2% hits; further: potency means the concentration at half of the fitted maximal effect; on the % scale 0 is the no-effect control and ±100 the full control effect; nearly all actives have a fitted effect of over 65% in size
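GFP signal (ex488/em500-530) from TGF-beta-stimulated HEPG2 CAGA-GFP cells, 500 pg/mL final, 18 h at 37 degrees C in DMEM plus 1% FBS, normalized to unstimulated and DMSO-stimulated controls.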
TDP1 inh: TDP1 (human) enzyme inhibition | 350,000 compounds, 0.28% hits | Q9NUW8 | Potency, µM (doses to about 130 µM), for the others: top-dose activity change, negative = inhibition, usual class: inhibitors | recombinant TDP1, AlphaScreen DNA substrate cleavage; further: potency means the concentration at half of the fitted maximal effect; on the % scale 0 is the no-effect control and ±100 the full control effect; nearly all actives have a fitted effect of over 40% in size
Target sequence (Q9NUW8 whole entry, looked up): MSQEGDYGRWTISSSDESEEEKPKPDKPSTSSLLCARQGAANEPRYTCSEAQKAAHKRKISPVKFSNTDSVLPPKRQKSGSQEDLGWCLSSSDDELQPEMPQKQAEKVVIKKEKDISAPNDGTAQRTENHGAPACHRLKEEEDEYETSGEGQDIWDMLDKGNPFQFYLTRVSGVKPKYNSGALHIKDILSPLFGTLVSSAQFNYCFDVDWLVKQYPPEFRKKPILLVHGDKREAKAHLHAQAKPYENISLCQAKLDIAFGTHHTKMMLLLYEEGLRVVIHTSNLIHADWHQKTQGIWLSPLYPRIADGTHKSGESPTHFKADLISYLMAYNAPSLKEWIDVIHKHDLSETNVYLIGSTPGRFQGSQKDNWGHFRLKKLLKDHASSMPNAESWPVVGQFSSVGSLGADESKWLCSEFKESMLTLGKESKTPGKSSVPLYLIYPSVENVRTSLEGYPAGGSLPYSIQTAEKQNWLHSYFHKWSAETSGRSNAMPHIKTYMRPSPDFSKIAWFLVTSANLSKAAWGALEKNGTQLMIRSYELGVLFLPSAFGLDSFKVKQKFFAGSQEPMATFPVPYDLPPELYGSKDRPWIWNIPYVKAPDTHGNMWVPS
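Signal: AlphaScreen proximity between streptavidin donor and anti-FITC acceptor beads on intact substrate. Reaction: Tdp1 1 nM, substrate 15 nM final, 5 min RT after 15 min compound preincubation.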
DT40 TDP1 CPT: growth inhibition of DT40 Tdp1-/-;hTDP1 cells with camptothecin (screen for TDP1 inhibitors) | 420,000 compounds, 12% hits | chicken DT40 Tdp1-/-;hTDP1 cells + 20 nM CPT, ATP luminescence, 48 h | AID 686979 | Potency, µM (top dose mostly 46.2 µM), for the others: top-dose activity change, negative = growth inhibition, hits mostly inhibitors; further: potency means the concentration at half of the fitted maximal effect; on the % scale 0 is the no-effect control and ±100 the full control effect; nearly all actives have a fitted effect of over 55% in size
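Chicken DT40 Tdp1-/- cells complemented with human TDP1, 400 cells/well, exposed to compounds plus 20 nM camptothecin for at least 48 h at 37 C; viability read as ATP content by CellTiter-Glo luminescence.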
Starred values were filed as active, the others as inactive; ? = inconclusive; · = no result given; [ ] = dose if it differs, or a comment. Unless noted, the call rests on the fitted dose curve; in most records, active means well fitted curve in the direction sought with a large enough effect; inconclusive means small, poorly fitted or top-dose-only effect, or another doubt; inactive means no such curve, though single readings can be large; an effect the other way counts as inactive or inconclusive.

SMILES	IL-1B inflam inh	TDP1 cell noCPT	HepG2 tox	TGFb inhibitor	TDP1 inh	DT40 TDP1 CPT
Cc1ccc(Cn2cnc3nc4c(cc3c2=O)CC(C)CC4)cc1 (centres undefined)	·	15µM*	-35%	3%	4%	21µM*
O=C(Sc1ccccc1)c1cccc(Cn2cc(C(F)(F)F)ccc2=O)c1	-12	16µM*	-184%	-30%	-3%	18µM*
Cc1cc2nc(C)n(CCCNC(=O)Nc3ccc(F)cc3)c2cc1C	?	23µM*	-8%	-10%	5%	?
CC(C)c1ccc(NC(c2nnc(-c3ccccc3)o2)c2ccc(F)cc2Cl)cc1 (centres undefined)	·	18µM*	-12%	1%	3%	?
CO[C@H]1COC(=O)C/C=C\[C@H](C)[C@@H](OC)COC(=O)[C@@H](C)NC(=O)C/C=C\[C@@H]1C	·	·	·	·	4%[21 µM]	·
CCOC(=O)c1ccc(Nc2nc(N)c3cc(OC)c(OC)cc3n2)cc1	-10	21µM*	-88%	?	-2%[12.3 µM]	7.3µM*
CCOC(=O)c1nc2c(=O)n(C)c(=O)n(C)c2n(C)c1=O	24	0%	25%	10%	·	3%
CC(C)N(C(=O)COC(=O)c1cccc(S(=O)(=O)N2CC3(C)CC2CC(C)(C)C3)c1)C(C)C (centres undefined)	-17	?	-30%	?	2%	23µM*
O=C(CNc1ccc(F)cc1)N/N=C1\CCCc2ccccc21	-18	?	-39%	-12%	2%	3%
O=C(NCCCN1CCOCC1)c1ccc2c(c1)N(Cc1ccccc1)CCS2	?	23µM*	-21%	0%	10%	?
CC(C)CCNC(=O)C1CCN(Cc2cccc(OCc3ccccc3)c2)CC1	-57*	?	-23%	?	·	-20%
COc1cccc(N2CCN(C(=O)c3cn(Cc4ccccc4)nc3-c3cccnc3)CC2)c1	71	2.1µM*	-8%	-25%	0%	2.6µM*
COc1ccc(OC)c(Nc2nc(C)nc3c2oc2ccccc23)c1	10	21µM*	10%	-1%	·	23µM*
Cc1ccc(NC(=O)Cc2ccc(Cl)cc2)nc1	-15	8%	2%	14%	·	10%
CC(=O)Nc1ccc(-c2ccnc3c2CC(C)(C(=O)NCc2cccc(Cl)c2)O3)cc1 (centres undefined)	-13	23µM*	6%	14%	·	?
COc1ccc(CN2CCN(Cc3cccc(F)c3)CC2)cc1OC	3	-24%	-18%	6%	·	-21%
COc1ccc(CCNc2nc3ccccc3n3cnnc23)cc1OC	-4	?	-1%	-15%	·	-26%
O=C(NCc1ccc(F)cc1)c1ccc(CS(=O)Cc2ccccc2Cl)o1 (centres undefined)	-10	-5%	-18%	?	1%	?
O=C(COc1ccc([N+](=O)[O-])cc1)NC(=O)NC1CCS(=O)(=O)C1 (centres undefined)	3	-14%	-34%	-4%	-12%	-1%
COc1ccc2[nH]c3c(c2c1)CCN1C(=O)C(CC(=O)NCCN2CCOCC2)C[C@H](C(=O)N2CCCCC2)[C@@]31CCc1ccccc1 (some centres undefined)	3	?	6%	28%	2%[56.1 µM]	?
CC(CCC(=O)NN)C1CCC2C3CCC4CC(O)CCC4(C)C3CCC12C (centres undefined)	0	26µM*	2%	-3%	·	1%
COc1cc2cc(CN(Cc3cccnc3)C(=O)Nc3ccccc3F)c(=O)[nH]c2cc1OC	?	?	1%	-3%	0%	?
Fc1ccc(Nc2nc(NCc3ccco3)c3ccccc3n2)cc1	-102*	6.5µM*	18µM*	?	·	9.2µM*
Cc1ccccc1NCC(=O)N/N=C\C=C\c1cccc([N+](=O)[O-])c1	0	2%	6%	0%	6%	-11%
Oc1ccccc1C=NNC(=S)Nc1ccc(F)cc1	-95*	1.5µM*	-2%	0%	·	0.92µM*
SMILES	IL-1B inflam inh	TDP1 cell noCPT	HepG2 tox	TGFb inhibitor	TDP1 inh	DT40 TDP1 CPT
COc1cccc(-c2c(-c3cc(OC)cc(OC)c3)n(C)c3ccc(-c4cnc(OC)nc4)cc23)c1	-4	15µM*	1%	-8%	2%	?
COc1ccc(/C=C/C(=O)c2cc(O)ccc2O)cc1	·	16µM*	·	·	21%[56.1 µM]	16µM*
O=[N+]([O-])c1ccccc1S(=O)(=O)Nc1cccc(-c2ccc3nncn3n2)c1	-9	?	-10%	-6%	-16%	-28%
Cc1nnc(SC(C)C(=O)Nc2ccc(Cl)cn2)n1Cc1ccccc1 (centres undefined)	-60*	?	-10%	-1%	6%	-26%
C(=C\c1ccccc1)/CN1CCN(C(c2cc3ccccc3o2)c2nnnn2Cc2ccccc2)CC1 (centres undefined)	2	16µM*	-26%	-11%	·	?
Cc1ccc(C(=O)c2c3ccc([N+](=O)[O-])cc3[n+]([O-])n2CCC(N)=O)cc1	1	15µM*	-14%	?	·	5.8µM*
CCC/C=C(\CCC)C(NS(=O)(=O)c1ccc(C(F)(F)F)cc1)c1ccc(C(=O)OC)cc1 (centres undefined)	·	·	·	·	6%	·
Cn1nnc2c(N3CCN(c4ccc(F)cc4)CC3)ncnc21	·	?	-1%	13%	-5%	?
COCC1CCCN(C(=O)c2cc(COc3ccc(C(C)=O)cc3)on2)C1 (centres undefined)	-15	-28%	-19%	0%	·	-22%
COc1cc2c(cc1NC(=O)c1cc(-c3ccncc3)nc3ccc(C)cc13)oc1ccccc12	4	?	-13%	?	0%	23µM*
O=C1NC(=Nc2ccc(F)cc2)SC1Cc1ccc(F)cc1 (centres undefined)	?	?	-35%	-8%	2%	?
Cc1ccc2oc(-c3cccc(NC(=O)COc4ccc(Cl)cc4)c3C)nc2c1	·	-19%	-12%	-5%	·	-21%
Cc1ccc(NC(=O)c2cc(C)n(-c3ccccc3)c2C)cc1	-83*	?	5%	24%	8%	?
CC1(Cc2cc(Cl)ccc2C(F)(F)F)C(=O)Nc2ccc(S(=O)(=O)NC3CCCCC3)cc21 (centres undefined)	-21	?	-99%	?	·	26µM*
Cn1ccsc1=NC(=O)c1ccc([N+](=O)[O-])o1	-29	?	-75%	28µM*	6%	18µM*
OCC1(Cc2ccccc2)CCN(Cc2cnn(-c3ccccc3F)c2)CC1	?	-20%	-1%	-10%	0%	0%
O=C(CN1C(=O)C2(SCC(=O)N2c2ccc(Cl)cc2)c2ccccc21)NCCc1ccccc1 (centres undefined)	·	18µM*	0%	6%	5%	?
CCOc1ccc(CCN2C(=S)N([C@@H](Cc3ccccc3)CN3CCC[C@@H]3CN3C(=S)NC[C@@H]3CC(C)C)C[C@@H]2Cc2ccccc2)cc1	-17	15µM*	·	·	·	?
CC(C)N(Cc1nccn1C)C(=O)CC1C(=O)NCCN1Cc1ccc(F)c(F)c1 (centres undefined)	0	17%	6%	0%	4%	1%
